Measured values taken from the supplement of paper PMC6411743.
± gives the standard deviation of the averaged measurements. About 5,400 targets were measured; listed, in parts, are those with the largest changes and a random draw of the rest.

Tests used:
Experiment in all cases: NP40-soluble protein abundance relative to vehicle (solubility fold change) (ratio); higher = more soluble protein in presence of GTP
GLA = biological target: T1, GLA (UniProt P06280)
T1 sequence (whole entry): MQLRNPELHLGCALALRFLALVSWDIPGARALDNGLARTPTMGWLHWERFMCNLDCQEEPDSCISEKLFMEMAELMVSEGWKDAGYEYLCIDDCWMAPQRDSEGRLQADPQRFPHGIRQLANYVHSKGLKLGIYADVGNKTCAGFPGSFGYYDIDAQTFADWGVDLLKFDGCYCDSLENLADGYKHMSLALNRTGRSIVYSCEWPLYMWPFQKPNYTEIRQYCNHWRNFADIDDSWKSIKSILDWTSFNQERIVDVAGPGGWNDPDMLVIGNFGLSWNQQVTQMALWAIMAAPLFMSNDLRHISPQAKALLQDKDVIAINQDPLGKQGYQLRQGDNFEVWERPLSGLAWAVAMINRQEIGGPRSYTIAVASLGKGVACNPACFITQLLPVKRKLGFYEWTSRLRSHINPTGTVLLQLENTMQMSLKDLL
Outline: (§1)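 Eight concentrations, 0.1 to 10 mM, were tested on Jurkat crude lysate for 10 min at room temperature and then 3 min at 37 °C, in three independent experiments. The lysate was solubilised with 0.8% NP40 and benzonase, ultracentrifuged, and the supernatant TMT-labelled for LC-MS/MS. Each value is the fold change against the detergent-processed vehicle in its own replicate, from vsn-normalised intensities.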

SEC24A = biological target: T2, SEC24A (UniProt O95486)
T2 sequence (whole entry): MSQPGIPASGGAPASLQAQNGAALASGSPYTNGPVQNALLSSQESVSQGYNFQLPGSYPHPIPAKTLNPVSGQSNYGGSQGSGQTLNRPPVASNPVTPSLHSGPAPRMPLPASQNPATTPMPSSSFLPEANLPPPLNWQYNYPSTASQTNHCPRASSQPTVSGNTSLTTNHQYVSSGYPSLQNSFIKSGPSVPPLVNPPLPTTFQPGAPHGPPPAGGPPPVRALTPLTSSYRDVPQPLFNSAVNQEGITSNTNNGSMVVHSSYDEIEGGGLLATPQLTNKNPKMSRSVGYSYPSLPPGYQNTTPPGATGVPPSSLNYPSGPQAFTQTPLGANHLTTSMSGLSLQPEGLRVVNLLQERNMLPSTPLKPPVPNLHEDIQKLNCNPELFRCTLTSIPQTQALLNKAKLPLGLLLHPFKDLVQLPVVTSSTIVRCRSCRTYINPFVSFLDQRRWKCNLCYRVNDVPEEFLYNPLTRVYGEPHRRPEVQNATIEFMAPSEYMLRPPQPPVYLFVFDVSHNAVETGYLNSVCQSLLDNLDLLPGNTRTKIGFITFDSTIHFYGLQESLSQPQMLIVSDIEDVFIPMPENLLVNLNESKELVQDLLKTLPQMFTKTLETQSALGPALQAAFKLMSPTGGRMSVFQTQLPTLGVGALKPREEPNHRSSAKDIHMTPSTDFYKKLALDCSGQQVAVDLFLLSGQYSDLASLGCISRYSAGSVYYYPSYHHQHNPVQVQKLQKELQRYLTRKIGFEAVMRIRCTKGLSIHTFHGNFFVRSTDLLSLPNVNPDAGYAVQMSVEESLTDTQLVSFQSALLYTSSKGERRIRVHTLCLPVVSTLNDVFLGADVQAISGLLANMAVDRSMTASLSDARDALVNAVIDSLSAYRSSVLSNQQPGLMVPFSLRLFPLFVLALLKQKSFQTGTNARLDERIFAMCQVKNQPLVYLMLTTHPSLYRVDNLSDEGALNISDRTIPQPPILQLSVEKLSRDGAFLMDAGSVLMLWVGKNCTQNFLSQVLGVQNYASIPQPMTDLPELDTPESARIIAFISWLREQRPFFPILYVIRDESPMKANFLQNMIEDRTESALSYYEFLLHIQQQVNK
Outline: as §1

TXNL1 = biological target: T3, TXNL1 (UniProt O43396)
T3 sequence (whole entry): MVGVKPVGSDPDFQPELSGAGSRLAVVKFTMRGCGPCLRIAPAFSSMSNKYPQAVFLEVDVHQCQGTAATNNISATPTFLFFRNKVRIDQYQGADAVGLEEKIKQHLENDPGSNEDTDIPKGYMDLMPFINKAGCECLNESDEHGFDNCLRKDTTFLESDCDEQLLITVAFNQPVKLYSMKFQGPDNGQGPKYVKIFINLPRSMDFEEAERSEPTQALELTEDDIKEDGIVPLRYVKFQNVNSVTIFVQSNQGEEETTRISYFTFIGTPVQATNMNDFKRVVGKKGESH
Outline: as §1

Nc1nc2c(ncn2[C@@H]2O[C@H](COP(=O)(O)OP(=O)(O)OP(=O)(O)O)[C@@H](O)[C@H]2O)c(=O)[nH]1 [guanosine triphosphate]
NP40-soluble protein abundance (GLA; concentration: 0.1mM): 1.04 ± 0.017
NP40-soluble protein abundance (GLA; concentration: 0.5mM): 1.04 ± 0.018
NP40-soluble protein abundance (GLA; concentration: 1mM): 1.01 ± 0.039
NP40-soluble protein abundance (GLA; concentration: 2mM): 0.982 ± 0.068
NP40-soluble protein abundance (GLA; concentration: 4mM): 0.985 ± 0.063
NP40-soluble protein abundance (GLA; concentration: 6mM): 0.966 ± 0.087
NP40-soluble protein abundance (GLA; concentration: 8mM): 0.983 ± 0.04
NP40-soluble protein abundance (GLA; concentration: 10mM): 0.979 ± 0.048
NP40-soluble protein abundance (SEC24A; concentration: 0.1mM): 0.974 ± 0.013
NP40-soluble protein abundance (SEC24A; concentration: 0.5mM): 0.986 ± 0.021
NP40-soluble protein abundance (SEC24A; concentration: 1mM): 0.926 ± 0.041
NP40-soluble protein abundance (SEC24A; concentration: 2mM): 0.909 ± 0.026
NP40-soluble protein abundance (SEC24A; concentration: 4mM): 0.957 ± 0.019
NP40-soluble protein abundance (SEC24A; concentration: 6mM): 0.944 ± 0.02
NP40-soluble protein abundance (SEC24A; concentration: 8mM): 0.909 ± 0.027
NP40-soluble protein abundance (SEC24A; concentration: 10mM): 0.915 ± 0.036
NP40-soluble protein abundance (TXNL1; concentration: 0.1mM): 0.993 ± 0.02
NP40-soluble protein abundance (TXNL1; concentration: 0.5mM): 1.03 ± 0.064
NP40-soluble protein abundance (TXNL1; concentration: 1mM): 1.02 ± 0.042
NP40-soluble protein abundance (TXNL1; concentration: 2mM): 1.01 ± 0.07
NP40-soluble protein abundance (TXNL1; concentration: 4mM): 1 ± 0.052
NP40-soluble protein abundance (TXNL1; concentration: 6mM): 1.01 ± 0.046
NP40-soluble protein abundance (TXNL1; concentration: 8mM): 1 ± 0.044
NP40-soluble protein abundance (TXNL1; concentration: 10mM): 1.01 ± 0.054
